Only some compounds are listed: those with a hit (about 2.2% of all), similar ones and a draw of the others.
Mito fusion yeast: mitochondrial division inhibition or fusion activation; AID 485298; 0.23% of 320,000 active; S. cerevisiae fusion-defective mutant growth rescue, CellTiterGlo 48 h; Potency, µM (doses to about 46.1 µM), without a hit: at the highest dose growth rescue (activation), hits mostly activators; further: % of control where 0% means no effect; nearly all actives have a fitted effect of over 45% in size
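Temperature-sensitive fusion-defective S. cerevisiae (e.g. fzo1-1, mgm1-5) were grown with compound in YPEG medium (3% ethanol, 3% glycerol) for 48 hours at 37C. Growth rescue was measured as viability by CellTiterGlo luminescence after 10 minutes at ambient.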
aSyn rescue: rescues yeast growth from alpha-synuclein toxicity; Potency, µM (titrated, usually from 46.1 µM), without a hit: at the top dose growth rescue (activation), most hits filed as activators; Yeast expressing alpha-synuclein, growth rescue, BacTiter-Glo, 24 h; 0.14% of 370,000 active; further: % of control where 0% means no effect; nearly all actives have a fitted effect of over 65% in size
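Galactose-induced alpha-syn yeast (OD600=0.02, raffinose-pregrown) + pinned cpd, 24 hr, 30 deg C; growth by BacTiter-Glo luminescence. Growth restoration scores as activation.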
Abeta yeast res: A-beta toxicity reversal in yeast; yeast expressing A-beta42, growth rescue, OD600, 48 h; response scale: 0% DMSO, 100% iron-clioquinol control; Potency, µM (titrated, usually from 46.1 µM), hits mostly activators; 0.063% of 410,000 active; further: nearly all actives have a fitted effect of over 55% in size
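Yeast growth medium received pinned compounds, then yeast cells expressing toxic A-beta were added; plates incubated at 30 C for 48 hr. Growth read as absorbance at 600 nm, normalized to DMSO and equimolar FeCl3 plus clioquinol controls.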
FUS suppressor: suppressors of FUS proteinopathy in yeast; Potency, µM (top dose mostly 76.6 µM), usual class: activators; 0.24% of 390,000 active; S. cerevisiae FUS-expressing, growth rescue, OD600, 24 h;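 further: plate controls were DMSO vehicle for no effect and reference control for full effect; nearly all actives have a fitted effect of over 55% in size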
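Galactose (2%) drives FUS expression in yeast precultured in raffinose; seeding density OD 0.005. Test compounds incubated 24hr at 30C and 99% humidity before absorbance at 600 nm was measured.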
TDP-43 yeast inh: inhibitors of TDP-43 toxicity in yeast; TDP-43 expressing yeast growth rescue, BacTiter-Glo, 24 h; Potency, µM (top dose mostly 46.1 µM), for inactives: at the top dose growth rescue (activation), actives largely listed as activators; 1.8% of 410,000 active; AID 652104; further: % of control where 0% means no effect; nearly all actives have a fitted effect of over 50% in size
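Readout is BacTiter-Glo luminescence of cell growth, so inhibitors register as activators. TDP-43-expressing yeast at OD600=0.02 in galactose medium, after raffinose pregrowth to mid-log, were incubated with compound for 24 hr at 30 deg C.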
Starred values were filed as active, the others as inactive. The call rests on the fitted dose curve; in most records, active means well fitted curve in the direction sought with a large enough effect; inconclusive means small, poorly fitted or top-dose-only effect, or another doubt; inactive means no such curve, though single readings can be large; an effect the other way counts as inactive or inconclusive. Potency means the concentration at half of the fitted maximal effect.

Results for CN(C)c1ccc(/C=C/c2ccnc3cc(Cl)cc(Cl)c23)cc1 ?
aSyn rescue: 1%

Results for CC(=O)Nc1ccc(SCc2ncc(-c3ccccc3)o2)cc1 ?
Mito fusion yeast: inconclusive; aSyn rescue: -18%; Abeta yeast res: inactive; FUS suppressor: inactive; TDP-43 yeast inh: -1%

Results for CCOc1ccccc1NC(=O)CCc1c(C)nc2c(c(C)nn2-c2ccccc2)c1C ?
Abeta yeast res: inactive; FUS suppressor: inactive; TDP-43 yeast inh: 18%

What do the screens show for `O=c1c2ccc([N+](=O)[O-])cc2ncn1CCOc1ccc(Cl)cc1`?
Mito fusion yeast: 3%; aSyn rescue: 7%; Abeta yeast res: inactive; FUS suppressor: inactive; TDP-43 yeast inh: 25µM*

Results for CCN(C(=O)c1cc2c(=O)n(CC)c3ccccc3c2s1)c1cccc(C(F)(F)F)c1 ?
Abeta yeast res: inactive; FUS suppressor: inactive; TDP-43 yeast inh: -5%

What do the screens show for `O=C(NCCCc1ccccc1)[C@H](Cc1c[nH]c2ccccc12)NC1(C(=O)NCCc2c[nH]c3ccccc23)CCOCC1`?
FUS suppressor: 22µM*

Results for CCCOC(=O)c1cccc(Nc2nc(C(=O)OCC)nc3ccccc23)c1 ?
Abeta yeast res: inactive; FUS suppressor: inactive; TDP-43 yeast inh: 22µM*

How did COc1ccc(-c2c(-c3cc(OC)cc(OC)c3)n(C)c3ccc(Br)cc23)cc1 do in these assays?
Mito fusion yeast: 2%; aSyn rescue: 1%; Abeta yeast res: inactive; FUS suppressor: inactive; TDP-43 yeast inh: 13%

Results for Oc1cccc(-n2nnnc2SCc2ccccc2F)c1 ?
Mito fusion yeast: 3%; aSyn rescue: -5%; Abeta yeast res: inactive; FUS suppressor: inactive; TDP-43 yeast inh: 22µM*

How did O=C(Nc1ccc(Cl)c(Cl)c1)c1cccnc1 do in these assays?
Mito fusion yeast: 9%; aSyn rescue: -1%; Abeta yeast res: inactive; FUS suppressor: inactive; TDP-43 yeast inh: 18µM*

How did CN(C)CCNC(=O)c1ccc(-n2c(-c3ccccc3)cc3c2CCCC3)cc1 do in these assays?
Abeta yeast res: inactive; FUS suppressor: inactive; TDP-43 yeast inh: 3%

What do the screens show for `O=S(=O)(NCC(c1ccco1)S(=O)(=O)c1ccccc1)c1cc(F)ccc1F` (stereo unspecified)?
Abeta yeast res: inactive; FUS suppressor: inactive; TDP-43 yeast inh: inconclusive

How did CN1/C(=C\C(=O)CSc2cccc[n+]2[O-])C(C)(C)c2ccccc21 do in these assays?
Mito fusion yeast: 4%; aSyn rescue: 13%; Abeta yeast res: inactive; FUS suppressor: inactive; TDP-43 yeast inh: inconclusive

Results for CCOC(=O)N1CCc2c(sc3c2c(=O)n(Cc2ccccc2)c(=O)n3CC(=O)Nc2ccccc2F)C1 ?
Abeta yeast res: inactive; FUS suppressor: inactive; TDP-43 yeast inh: 0%

Results for N#Cc1ccc(OS(=O)(=O)c2ccc(-c3ccon3)s2)cc1 ?
Mito fusion yeast: -1%; aSyn rescue: 7%; Abeta yeast res: inactive; FUS suppressor: inactive; TDP-43 yeast inh: 13µM*

Results for O=C(/C=C/c1ccccc1)NC(=S)NNC(=O)c1cccnc1 ?
Mito fusion yeast: -3%; aSyn rescue: 7%; Abeta yeast res: inconclusive; FUS suppressor: inactive; TDP-43 yeast inh: 16µM*

What do the screens show for `COc1cccc(CNC(=O)c2ccc(F)c(S(=O)(=O)N3CCCCC3)c2)c1`?
aSyn rescue: 0%; Abeta yeast res: inactive; FUS suppressor: 35µM*; TDP-43 yeast inh: inconclusive

What do the screens show for `COc1cc2ccccc2cc1-c1nnc(COc2ccccc2)o1`?
Mito fusion yeast: 10µM*; aSyn rescue: 6%; Abeta yeast res: inactive; FUS suppressor: inactive; TDP-43 yeast inh: 25%

How did O=C(NCCOc1ccccc1Cl)c1cc(F)c(F)cc1Cl do in these assays?
Mito fusion yeast: 1%; aSyn rescue: 14%; Abeta yeast res: inactive; TDP-43 yeast inh: 8.9µM*

Results for O=C(COc1ccc(Cl)cc1Cl)NCc1ccco1 ?
Mito fusion yeast: 0%; aSyn rescue: 13%; Abeta yeast res: inactive; FUS suppressor: inactive; TDP-43 yeast inh: 15%

Results for O=C(CSCC(=O)N1CCCCC1)Nc1nc(-c2ccccc2)c(-c2ccccc2)s1 ?
Mito fusion yeast: 26%; aSyn rescue: -2%; Abeta yeast res: inactive; FUS suppressor: 18µM*; TDP-43 yeast inh: inconclusive

What do the screens show for `COc1ccc2[nH]c3c(Cl)ncnc3c2c1`?
Mito fusion yeast: -18%; aSyn rescue: 27%; Abeta yeast res: inactive; TDP-43 yeast inh: 13µM*

How did COc1ccc(-c2nc3c(C)cc(Br)cn3c2Cc2cccc(F)c2)cc1OC do in these assays?
aSyn rescue: 7%; Abeta yeast res: inactive; FUS suppressor: inconclusive; TDP-43 yeast inh: 16µM*

Results for O=C(Nc1ccc(Oc2ccccc2)cc1)c1csc(COCCO)n1 ?
aSyn rescue: 3%; Abeta yeast res: inactive; FUS suppressor: inactive; TDP-43 yeast inh: 13µM*

How did Oc1cccc(Nc2nc(-c3ccccc3)nc3ccccc23)c1 do in these assays?
Mito fusion yeast: 18%; aSyn rescue: 12%; Abeta yeast res: inactive; FUS suppressor: inactive; TDP-43 yeast inh: -7%

How did COc1ccc(C(C)(NC(C)=O)c2nc(-c3cccc(C(F)(F)F)c3)cs2)cc1 (stereo unspecified) do in these assays?
aSyn rescue: 4%; Abeta yeast res: inactive; FUS suppressor: inconclusive; TDP-43 yeast inh: 35µM*

How did COc1ccc(CC(=O)NCCc2sc(-c3cccc(F)c3)nc2C)cc1 do in these assays?
Abeta yeast res: inactive; FUS suppressor: inactive; TDP-43 yeast inh: 11µM*

How did COc1ccc(-c2nc3c(C)cc(Br)cn3c2Cc2ccccc2)cc1OC do in these assays?
aSyn rescue: 24%; Abeta yeast res: inactive; FUS suppressor: inactive; TDP-43 yeast inh: 0%

How did COC(=O)[C@]1(C)N[C@H](CN(C)S(=O)(=O)c2ccc(-c3ccccc3)cc2)[C@@H]2C(=O)N(C)C(=O)[C@@H]21 do in these assays?
aSyn rescue: 3.2µM*; Abeta yeast res: inactive; FUS suppressor: inactive; TDP-43 yeast inh: -2%

Results for Cc1c(CCNC(=O)c2ccco2)sc2nc(-c3ccc(F)cc3)nn12 ?
Abeta yeast res: inactive; FUS suppressor: inactive; TDP-43 yeast inh: inconclusive

Results for COc1ccc(NC(=O)c2c(C)nn(-c3ccccc3)c2Cl)cc1 ?
Mito fusion yeast: 1%; aSyn rescue: -7%; Abeta yeast res: inactive; FUS suppressor: inactive; TDP-43 yeast inh: 22%

How did Cc1cc(C)c(S(=O)(=O)NCCc2sc3nc(-c4ccc(F)cc4)nn3c2C)c(C)c1 do in these assays?
Abeta yeast res: inconclusive; FUS suppressor: inactive; TDP-43 yeast inh: 20µM*

Results for CC(=O)c1cccc(NC(=O)c2csc(-n3nc(C)cc3C(F)(F)F)n2)c1 ?
Mito fusion yeast: 3%; aSyn rescue: -4%; Abeta yeast res: inactive; FUS suppressor: inactive; TDP-43 yeast inh: 13%

Screening data: PubChem BioAssay, National Center for Advancing Translational Sciences (NCATS)
